Test results from PubChem BioAssay AID463173 (ICCB-Longwood Screening Facility, Harvard Medical School, 2010).
The campaign covered roughly 52,000 compounds. About 4,300 (8.3%) were called active. The sample holds actives, similar compounds and a random draw of the others, so the mix is not that of the screen. No stated cut-off is given here; in the data, active means survival mostly below about 52% (no sharp cut-off); inactive means mostly above about 56%.

Each compound was assayed on DeltatarO mutant (assay: S. aureus survival, RN4220 and DeltatarO strains – OD600, teichoic acid synthesis inhibitors, primary screen (AID 463173)). Details: S. aureus RN4220 wild type/DeltatarO growth, OD600, 18 h, stronger effect = lower value, screened at 18.75 µg/mL (by protocol).
For `Cc1ccc(OCCSc2nc(-c3ccccc3C)nc3cc(=O)[nH]n23)cc1Cl`, the survival was 106% (inactive). For `Cc1ccc(Sc2c(C)nn(C(=O)c3ccc(Cl)cc3)c2C)cc1`, the survival was 19% (active). `CCOC(=O)CN1CCOCCN(CC(=O)OCC)CCOCC1` was tested, and the survival was 64% (inactive). With `Cc1ccc(C(=O)NCc2ccccc2)cc1NC(=O)c1nsc2ccccc12` the survival was 84% (inactive). In the case of `COc1ccc(OC)c(CCNC(=O)C2=C(C)C(=O)OC23CCC(C)CC3)c1` (centres undefined), the survival is reported as 86% (inactive). For `CCOc1cc2sc(N3CCC(C(=O)Nc4ccccc4Cl)CC3)nc2cc1Br`, the survival was 77% (inactive). With `Cc1nnc(SCC(=O)Nc2ccc(N(C)C)cc2)[nH]c1=O` the survival was 77% (inactive). In the case of `Cc1ccc2occ(CC(=O)N(Cc3ccc(Cl)cc3)C3CCS(=O)(=O)C3)c2c1` (centres undefined), the survival is reported as 64% (inactive). In the case of `CCOC(=O)CSc1nc2sc3c(c2c(=O)n1-c1ccc(OC)cc1)CC(C(C)C)OC3` (centres undefined), the survival is reported as 73% (inactive). In the case of `Cc1cc(OC(C)C(=O)Nc2cccc(-c3nc4ccccc4o3)c2)cc(C)c1Cl` (centres undefined), the survival is reported as 46% (active). `CC(C)n1c(SCc2ccccc2)nnc1C1CCCN(CC(N)=O)C1` (centres undefined) was tested, and the survival was 96% (inactive). In the case of `CC(=O)c1ccc(S(=O)(=O)Nc2cccc(-c3ccc(N4CCCC4)nn3)c2)cc1`, the survival is reported as 89% (inactive). With `COc1cc(-c2nc3sccn3c2Nc2c(C)cccc2C)ccc1O` the survival was 125% (inactive). `N#Cc1nc(-c2ccc(COc3ccc(Cl)cc3)o2)oc1N1CCC(C(N)=O)CC1` was tested, and the survival was 34% (active). For `O=C(CCc1ccccc1)NC1CC(=O)N(c2ccccc2)C1` (centres undefined), the survival was 94% (inactive). For `Cc1ccc(C)c(Cn2c(=O)n(-c3ccccc3)c(=O)c3c4c(sc32)CCCC4)c1`, the survival was 120% (inactive). For `CC(=O)Nc1ccccc1-c1nc2ccccc2n(CC(=O)c2ccc(C)c(C)c2)c1=O`, the survival was 104% (inactive). For `Cc1cccc(NS(=O)(=O)c2c(C)nc3sccn3c2=O)c1C`, the survival was 108% (inactive). For `CCn1nc(CCC(=O)O)c2ccccc2c1=O`, the survival was 80% (inactive). For `CCc1nnc2c3ccccc3nc(Nc3cc(C)cc(C)c3)n12`, the survival was 26% (active). In the case of `O=C(COc1ccccc1Cl)NCC1(N2CCOCC2)CCCCC1`, the survival is reported as 106% (inactive). In the case of `O=C(CCn1c(=O)c2cccn2c2cccnc21)N1CCN(c2cccc(C(F)(F)F)c2)CC1`, the survival is reported as 39% (active). In the case of `CCOC(=O)c1cc2c(=O)n3ccccc3nc2n(Cc2ccco2)c1=NC(=O)c1ccc(OCC)cc1`, the survival is reported as 37% (active). `COc1ccc(C)cc1NC(=O)NCc1ccc2c(c1)CCN2C(=O)c1ccccc1` was tested, and the survival was 105% (inactive). For `CCC(=O)N1CCc2cc(Br)cc(S(=O)(=O)NCc3cccc(OC)c3)c21`, the survival was 58% (inactive). In the case of `CCOc1ccc(-n2c(=O)c3c(C)c(C)sc3n(CC(=O)N(CC)Cc3ccccc3)c2=O)cc1`, the survival is reported as 45% (active). `Cc1ccc(C(=O)NCC(c2ccco2)S(=O)(=O)c2cccs2)cc1C` (centres undefined) was tested, and the survival was 102% (inactive). For `Cc1nc(C)c(CCNS(=O)(=O)c2ccc(C)c(C)c2)s1`, the survival was 97% (inactive). In the case of `COCCNC(=O)CSc1nc2ccccc2nc1Cc1ccc(C)cc1`, the survival is reported as 78% (inactive). For `CCCCCCSc1nnc2c(n1)OC(C)Nc1ccc(Br)cc1-2` (centres undefined), the survival was 75% (inactive). With `Cc1ccc(-n2ncc(C(=O)NCCCN3CCc4ccccc4C3)c2C2CCN(C(=O)OC(C)(C)C)CC2)cc1C` the survival was 73% (inactive). With `CC(=O)Nc1nonc1-c1nnc(SCC(=O)Nc2cc(C)ccc2C)n1-c1ccccc1` the survival was 104% (inactive). `CCOc1ccc(NC(=O)C(CC(C)C)N2Cc3ccccc3C2=O)cc1` (centres undefined) was tested, and the survival was 130% (inactive). `CCOc1ccc(NC(=O)CSc2nnc3scc(-c4ccc(Cl)cc4)n23)cc1` was tested, and the survival was 48% (inactive). With `Cc1ccc(OC(=O)c2cc(-c3ccc(Cl)cc3)on2)c(C)c1` the survival was 92% (inactive). For `Cc1cc(C)c2c(CC(=O)N(Cc3ccc(N(C)C)cc3)Cc3ccco3)coc2c1`, the survival was 42% (active). With `Cc1ccc(N2CCN(C(=O)c3cnn(-c4ccc(C)c(C)c4)c3C3CCNCC3)CC2)c(C)c1` the survival was 55% (inactive). For `CCN(CC)c1cc(C)c2cc(NC(=O)c3cc(OC)cc(OC)c3)ccc2n1`, the survival was 59% (inactive). `Cc1cccc(-c2nnc(SCC(=O)N3CCCc4ccccc43)o2)c1` was tested, and the survival was 11% (active). `CC(=O)Nc1ccc(C(=O)Nc2ccc3c(c2)N(C2CCCC2)C(=O)c2ccccc2S3)cc1` was tested, and the survival was -4% (active). `CCC(=O)Nc1ccc(-c2nnc3c4ccccc4c(C)nn23)cc1` was tested, and the survival was 90% (inactive). `Cc1ccc(-n2ncc3c(NC(C)c4ccccc4)ncnc32)cc1` (centres undefined) was tested, and the survival was 94% (inactive). `O=C(NCCCc1nc2ccccc2n1Cc1ccc(Cl)cc1)C1CCCCC1` was tested, and the survival was 64% (inactive). In the case of `CCn1c(=O)c2cc(C(=O)Nc3cc(F)ccc3F)sc2c2ccccc21`, the survival is reported as 96% (inactive). With `O=C1CCC(=O)N1CC(=O)N1CCCc2ccccc21` the survival was 85% (inactive). For `CCOC(=O)c1cc(OC(=O)c2ccc(C)cc2)n(-c2ccccc2)n1`, the survival was 137% (inactive). For `Cn1c(=O)oc2cc(S(=O)(=O)NC(Cc3ccccc3)C(=O)Nc3ccc(F)c(Cl)c3)ccc21` (centres undefined), the survival was 83% (inactive). For `Cc1ccc(O)c(C(CC(=O)NCC2(c3ccccc3)CCCC2)c2ccccc2)c1` (centres undefined), the survival was 82% (inactive). For `CCC(C)Cn1c(/C=C/c2ccccc2)nc2ccccc21` (centres undefined), the survival was -1% (active). In the case of `CCOC(=O)c1cc(C)n(CC2CCC(C(=O)Nc3ccc(C)c(F)c3)CC2)c1C` (centres undefined), the survival is reported as 64% (inactive). For `Cc1ccc(C)c(CSC2=NC(C)(C)Nc3ccccc32)c1`, the survival was 80% (inactive). With `COc1ccc(-c2nn(C)c3sc(C(=O)N4CCN(c5cccc(C)c5C)CC4)cc23)cc1OC` the survival was 75% (inactive). `CCc1ccc(CN(Cc2ccco2)c2cnc(S(C)(=O)=O)nc2C(=O)Nc2c(C)cccc2C)cc1` was tested, and the survival was 36% (active). `O=C(N/N=C1/CSC(=O)N1Cc1cccs1)c1cccs1` was tested, and the survival was 75% (inactive). In the case of `COCCn1c(SCC(=O)c2c(C)[nH]c3ccccc23)nc2cc(C(=O)NC(C)C)ccc2c1=O`, the survival is reported as 68% (inactive). In the case of `C=Cc1ccc(Cn2c(C(=O)O)c(CNCc3ccc(F)cc3)c3ccc(C)cc32)cc1`, the survival is reported as 86% (inactive). For `N#C/C(=C/c1ccc(-c2ccc(S(N)(=O)=O)cc2)o1)C(=O)Nc1cc(Cl)ccc1Cl`, the survival was 46% (inactive). `CC(CCc1ccccc1)NC(=O)Cn1ncc2c3ccccc3n(Cc3ccccc3F)c2c1=O` (centres undefined) was tested, and the survival was 92% (inactive). In the case of `O=C(CSc1nc2ncccc2o1)Nc1ccc(Cl)cc1F`, the survival is reported as 70% (inactive). In the case of `CC(C(=O)Nc1ccc(F)c(Cl)c1)N1Cc2ccccc2C1=O` (centres undefined), the survival is reported as 8% (active). With `CCOc1ccccc1Nc1sc(C(=O)c2ccccc2)c(N)c1C(=O)NCCc1ccccc1` the survival was 99% (inactive). In the case of `O=C(CCSCCc1ccccn1)Nc1ccc(Cl)cc1`, the survival is reported as 47% (active). For `CCCn1c(SCc2nc(-c3ccccc3C)no2)nnc1-c1ccc(Cl)cc1`, the survival was 47% (inactive). In the case of `COc1ccccc1Nc1c2c(nc3ccc(NC(=O)c4cccc(F)c4)cc13)CCCC2`, the survival is reported as 70% (inactive). For `COc1ccc(C)cc1NC(=O)CN1C(=O)CCc2cc(S(=O)(=O)N3CCOCC3)ccc21`, the survival was 94% (inactive). `CCOc1ccc(-c2cc(CCCC(=O)NCCc3ccc(OC)c(OC)c3)no2)cc1` was tested, and the survival was 91% (inactive). For `COc1ccc(N2CCN(C(=O)CSc3nnc4c(C)cc5cc6c(cc5n34)OCCO6)CC2)cc1`, the survival was 86% (inactive). For `N#Cc1c(-n2ncnc2-c2ccc(F)cc2)sc2c1CCCCC2`, the survival was -4% (active). For `CC(C)Oc1ccc(C(=O)NCc2cccnc2)cc1`, the survival was 70% (inactive). In the case of `Cc1ccc(S(=O)(=O)c2cnc(SCC(=O)Nc3cc(C)cc(C)c3)nc2N)cc1`, the survival is reported as 102% (inactive). With `Cc1ccc(CSc2ncccc2C(=O)O)cc1` the survival was 87% (inactive). `Cc1ccc(N2CC(NC(=O)Cc3cccs3)CC2=O)cc1C` (centres undefined) was tested, and the survival was 25% (active). In the case of `O=C(Nc1ccc2nc(SCC(=O)N3CCOCC3)sc2c1)c1cccc(Br)c1`, the survival is reported as 29% (active). In the case of `CON(C)c1nc(OCCNC(=O)OCc2ccc(Cl)cc2Cl)nc(N(C)C)n1`, the survival is reported as 76% (inactive). `O=S(=O)(c1ccc(-c2cnc(C3CC3)o2)cc1)N1CCN(c2ccccc2F)CC1` was tested, and the survival was 87% (inactive). `CN1C(=O)c2ccccc2Sc2ccc(NC(=O)NCc3ccc(Cl)cc3)cc21` was tested, and the survival was 96% (inactive). With `CCN(CCCNC(=O)c1cc2cc3cc(OC)ccc3nc2s1)c1ccccc1` the survival was 53% (active). With `COc1cccc2c1Oc1ncccc1N(C(=O)CCC(=O)NCc1ccc(C)cc1)C2` the survival was 81% (inactive). For `CC(=O)Nc1ccc(S(=O)(=O)Nc2cc(-c3cn4ccccc4n3)ccc2C)cc1`, the survival was 67% (inactive). In the case of `Cc1c(C(=O)Nc2ccc(F)c(C(F)(F)F)c2)sc2nc(-c3ccccc3)cn12`, the survival is reported as 105% (inactive). With `O=C(Cc1cccs1)NC1CC(=O)N(c2ccc(Cl)cc2)C1` (centres undefined) the survival was 67% (inactive). `CC(C)OCCCNC(=O)c1ccc2c(c1)N(Cc1c(F)cccc1Cl)C(=O)c1ccccc1S2` was tested, and the survival was 76% (inactive). In the case of `CCc1cccc(NC(=O)c2c(C)oc3ncnc(N4CCCCC4)c23)c1`, the survival is reported as 54% (inactive). `CCN(C(=O)C1CCCN(c2ncnc3c2nc2n3CCCCC2)C1)c1cccc(C)c1` (centres undefined) was tested, and the survival was 75% (inactive). `Cc1ccc(-c2cc(C(=O)Oc3ccc(C#N)cc3)no2)cc1` was tested, and the survival was 97% (inactive). `O=C(NC1(C(F)(F)F)NC(=O)N(CCc2ccccc2)C1=O)c1ccccc1F` (centres undefined) was tested, and the survival was 76% (inactive). In the case of `O=S(=O)(c1ccccc1)N1CCCC(c2nc(-c3cccs3)no2)C1` (centres undefined), the survival is reported as 67% (inactive). In the case of `CCOc1ccc(NC(=O)Cn2c(=O)n(Cc3ccco3)c(=O)c3ccc(C(=O)NC4CCCC4)cc32)cc1`, the survival is reported as 97% (inactive). `CC(C)CCNC(=O)CN1C(=O)c2cccnc2Oc2ccccc21` was tested, and the survival was 85% (inactive). In the case of `COc1ccc(CNC(=O)Cn2c(SCC(=O)Nc3ccc(OC)cc3)nc3ccccc32)cc1`, the survival is reported as 89% (inactive). `O=c1[nH]c(=O)n(C2CCCCC2)c(O)c1C1=Nc2ccccc2SC(c2ccccc2)C1` (centres undefined) was tested, and the survival was 93% (inactive). For `COc1ccccc1NC(=O)c1cc(S(=O)(=O)N2CCc3ccccc32)ccc1F`, the survival was 81% (inactive). For `CCCCC(c1nnnn1C(C)C)N1CCN(c2ccc(F)cc2)CC1` (centres undefined), the survival was 85% (inactive). In the case of `CCSc1nc(-c2ccccc2F)nc2c1Cc1c(CO)cnc(C)c1O2`, the survival is reported as 52% (active). In the case of `CC(C)Oc1ccc(CNC(=O)c2ccc(CS(=O)Cc3ccccc3Cl)o2)cc1` (centres undefined), the survival is reported as 109% (inactive). With `CCC(C)n1c(SCC(=O)Nc2ccccc2C(=O)OC)nc2ccsc2c1=O` (centres undefined) the survival was 17% (active). `CCOC(=O)C1CCCN(S(=O)(=O)c2ccc3c(c2)N(C)C(=O)CC(=O)N3C)C1` (centres undefined) was tested, and the survival was 106% (inactive). In the case of `CN(C(=O)CSc1nc2ccc(NC(=O)c3cccc(F)c3)cc2s1)c1ccccc1`, the survival is reported as 69% (inactive). With `COC(=O)c1ccc(NC(=O)CC2C(=O)N(c3cccc(C)c3)C(=O)N2Cc2ccco2)cc1` (centres undefined) the survival was 92% (inactive).
